Hits are enriched below; roughly 4.1% of the tested compounds scored in any of these assays.
CSC inhib – cancer stem cell inhibition; cancer stem cell-like cells viability, luminescence; inhibition, % at 7.5 µM; hit rate 1.1% among 300,000; in the data active means inhibition above about 75%; inconclusive means no clear call, values can overlap the other calls; tested in HMLE shEcad cells
A1 inh – inhibitors of the anti-apoptotic protein A1, read as caspase activation | MEF A1-2A-BIM cells, Caspase-Glo 3/7 luminescence, 3 h; percent of clofoctol response, vehicle zero | caspase activation, % (no concentration beside the values) | hit rate 0.066% among 330,000;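 active means over half of replicate activation scores above 10%, or exactly half above 10 with the replicate mean above 10; inconclusive means replicate mean below 10 yet half the replicates above 10; inactive means over half of replicates below 10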
aSyn 5UTR inh – MLPCN primary screen, SNCA 5' untranslated region; alpha-synuclein 5'UTR reporter, inhibitor activity; inhibition, % (tested at 7.5 µM); hit rate 0.82% among 300,000; AID 1813; in the data active means inhibition above about 60%; inconclusive means no clear call, values can overlap the other calls;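 further: H4 neuroglioblastoma cells stably carrying SNCA 5'UTR luciferase fusion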
Beta cell apopt – beta cell apoptosis inhibition; INS-1E cytokine-induced death, ATP luminescence, 48 h; percent of positive-control rescue, neutral wells zero; protection from apoptosis, % (no concentration beside the values); hit rate 0.8% among 300,000;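 active means Every replicate reaches about 75%, or at least half do and their mean reaches it too, limit read from the data; inconclusive means At least half of replicates reach the limit but their mean does not; inactive means Under half of replicates reach the limit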;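 further: higher means more ATP so stronger rescue from cytokine killing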
Mdm2-MdmX inh – disrupts the human Mdm2-MdmX interaction. inhibition, % at 8 µM. hit rate 3% among 330,000. O15151+Q00987. SaOS-2 split-luciferase Mdm2/MdmX complementation, luminescence;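 active means inhibition of at least 50% at 8 µM in the primary screen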
Target sequence (O15151 whole entry, looked up): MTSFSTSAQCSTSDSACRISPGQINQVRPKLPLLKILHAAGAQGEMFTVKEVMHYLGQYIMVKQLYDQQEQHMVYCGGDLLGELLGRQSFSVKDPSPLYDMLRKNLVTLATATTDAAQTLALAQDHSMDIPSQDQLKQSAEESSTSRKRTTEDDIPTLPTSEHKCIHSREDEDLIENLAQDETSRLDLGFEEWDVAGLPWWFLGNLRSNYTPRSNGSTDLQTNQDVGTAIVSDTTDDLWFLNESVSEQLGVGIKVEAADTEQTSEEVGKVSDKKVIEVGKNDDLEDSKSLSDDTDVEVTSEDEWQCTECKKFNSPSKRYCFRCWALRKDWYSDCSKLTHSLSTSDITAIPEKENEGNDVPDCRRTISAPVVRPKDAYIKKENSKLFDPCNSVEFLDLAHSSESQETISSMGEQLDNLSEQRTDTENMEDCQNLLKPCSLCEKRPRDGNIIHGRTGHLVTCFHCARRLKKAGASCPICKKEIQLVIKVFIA
Target sequence (Q00987 whole entry, looked up): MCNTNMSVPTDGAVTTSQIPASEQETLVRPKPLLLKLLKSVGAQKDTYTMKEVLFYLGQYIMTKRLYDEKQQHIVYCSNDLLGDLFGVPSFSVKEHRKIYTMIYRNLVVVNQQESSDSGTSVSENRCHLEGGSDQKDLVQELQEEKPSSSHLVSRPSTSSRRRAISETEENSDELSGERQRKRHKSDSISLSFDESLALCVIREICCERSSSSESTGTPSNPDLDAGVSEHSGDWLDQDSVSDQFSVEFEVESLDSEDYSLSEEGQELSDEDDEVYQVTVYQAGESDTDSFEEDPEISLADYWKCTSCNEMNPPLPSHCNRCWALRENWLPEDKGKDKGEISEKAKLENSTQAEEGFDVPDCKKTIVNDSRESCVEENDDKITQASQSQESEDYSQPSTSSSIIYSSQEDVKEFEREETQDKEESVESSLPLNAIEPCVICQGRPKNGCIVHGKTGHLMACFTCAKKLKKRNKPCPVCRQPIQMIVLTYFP
Mdm2-MdmX conf – human Mdm2/MdmX binding inhibition, confirmed | shares compounds with Mdm2-MdmX inh | inhibition, % at 8 µM | hit rate 55% among 10,000 | AID 489028 | luminescent assay; in the data active means inhibition above about 40%
Full FLuc ctr – full-length luciferase inhibition in Mdm2/MdmX counter-screen | inhibition, % at 8 µM | hit rate 77% among 6,200 | shares compounds with Mdm2-MdmX inh | SaOS-2 full-length luciferase counterscreen, luminescence | AID 504607;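 active means mean inhibition at 8 µM reaching about 37%, which flags the compound as non-specific, limit read from the data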;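 further: p53-null SaOS-2 cells with luciferase driven by a doxycycline-inducible promoter; compound on cells about two nights before reading with doxycycline added after day one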
Each line names hits and unclear results; the compound was inactive in the other large screens (follow-up assays come after a bar, where shown).

CCCN1C(=O)c2ccccc2NC1c1ccc(OC)cc1OC (stereo not given)	none
Cc1ccc(-n2c(-c3ccccc3)cc(/C=N/NC(=O)CC#N)c2-c2ccccc2)cc1	Beta cell apopt 123.4, Mdm2-MdmX inh 54.7 | Mdm2-MdmX conf inactive
C1CCC(c2nn3c(-c4n[nH]c5c4CCC5)nnc3s2)CC1	aSyn 5UTR inh inconclusive
CCCCCc1ccc(OCCCC[n+]2ccc(C)cc2)c(CCCCC)c1	Beta cell apopt 111, Mdm2-MdmX inh 96 (no result: aSyn 5UTR inh) | Mdm2-MdmX conf 86 | Full FLuc ctr 55
CCOc1cc(CNC(C)(C)CO)cc(Br)c1OCc1ccc(Cl)cc1Cl	Mdm2-MdmX inh 96 (no result: CSC inhib) | Mdm2-MdmX conf 49 | Full FLuc ctr 37
Cc1ccc2c(c1)c1c3n2CCCNC3CCC1 (stereo not given)	none
O=C1/C(=C/c2ccccc2)NC(=S)N1C(c1ccccc1)c1ccccc1	Mdm2-MdmX inh 51 | Mdm2-MdmX conf 59 | Full FLuc ctr 61
CCCN1C(=O)c2ccccc2NC1c1ccc(OC)cc1O (stereo not given)	Mdm2-MdmX inh 64 | Mdm2-MdmX conf 54 | Full FLuc ctr 72
Nc1nc(Nc2ccccc2)sc1C(=O)c1ccccc1	Mdm2-MdmX inh 61.9 | Mdm2-MdmX conf inactive
C=CCN1N=C(c2ccc(NC(=O)c3ccccc3)cc2)CSC1=O	Mdm2-MdmX inh 66 | Mdm2-MdmX conf inactive
Cc1ccc2nc(N(CCCN(C)C)C(=O)c3ccc(S(=O)(=O)N4CCc5ccccc5C4)cc3)sc2c1	aSyn 5UTR inh 88, Beta cell apopt 114, Mdm2-MdmX inh 100 | Mdm2-MdmX conf 52 | Full FLuc ctr inactive
CCOc1ccc(NC(=O)Cn2nnc(C(=O)NCc3ccc4c(c3)OCO4)c2N)cc1	Mdm2-MdmX inh 52 (no result: Beta cell apopt) | Mdm2-MdmX conf inactive
CC(=O)c1c(Cl)nc2ccc(Br)cc2c1-c1ccccc1	none (no result: Beta cell apopt)
CCC(C)(C)c1ccc(Oc2cccc(C(=O)O)c2)cc1	none
Cc1ccc(CN2CC(C(=O)NCCC3=CCCCC3)CC2=O)cc1 (stereo not given)	none (no result: CSC inhib, aSyn 5UTR inh)
O=C1c2c(O)ccc(O)c2C(=O)c2c(NCCNCCO)ccc(NCCNCCO)c21	CSC inhib 97, Mdm2-MdmX inh 100 (no result: aSyn 5UTR inh) | Mdm2-MdmX conf 98 | Full FLuc ctr inactive
Cc1cc(=O)oc2cc(OCC(=O)OCC(=O)N3CCC(C)CC3)ccc12	none
Cc1cc2c(cc1S(=O)(=O)N1CCN(c3ccc(Cl)cc3)CC1)OCCN2C	Mdm2-MdmX inh 85.0 | Mdm2-MdmX conf inactive
COc1ccc(/C=C/c2ccccc2)cc1[C@H]1[C@H]2C=CC[C@@H](C)[C@@H]2C(=O)N1Cc1ccccc1	none | Mdm2-MdmX conf inactive
COc1cccc(C#Cc2c(C=O)n(C)c3ccccc23)c1	Mdm2-MdmX inh 66.3 (no result: aSyn 5UTR inh) | Mdm2-MdmX conf inactive | Full FLuc ctr 70.0
O=C(/C=C/c1ccccc1)Nc1cccc(C(=O)O)c1	aSyn 5UTR inh 95, Mdm2-MdmX inh 68 | Mdm2-MdmX conf 64 | Full FLuc ctr inactive
Cc1cc(-c2n[nH]c(=S)n2Cc2ccco2)n(C)n1	Mdm2-MdmX inh 62.3 | Mdm2-MdmX conf inactive
Cc1cccc(N2CCN(C(=O)CCc3nc4ccccc4c(=O)[nH]3)CC2)c1C	none (no result: aSyn 5UTR inh)
c1cc2c(cc1C1=NNC(=NC3CC3)SC1)OCCO2	aSyn 5UTR inh 111.0, Mdm2-MdmX inh 92.2 | Mdm2-MdmX conf 86.2 | Full FLuc ctr 55.8
CN(C)CCCn1c(SCC(=O)Nc2nc(-c3cccc(Br)c3)cs2)nc2ccccc2c1=O	CSC inhib inconclusive, Mdm2-MdmX inh 100 | Mdm2-MdmX conf 56 | Full FLuc ctr 115
CCCCC(=O)NC(c1ccccc1Cl)c1c(O)ccc2ccccc12 (stereo not given)	none
FC(F)Sc1ccc(NC(=S)NC2CCCCC2)cc1	none
CCOc1ccc2nc(SCC(=O)NCc3ccc(S(N)(=O)=O)cc3)[nH]c2c1	none
COc1ccc(CN2CCN(c3ccc(F)cc3)CC2)c(OC)c1OC	none
FC(F)(F)Oc1ccc(NC(=S)Nc2ccc(OC(F)(F)F)cc2)cc1	Mdm2-MdmX inh 79 (no result: Beta cell apopt) | Mdm2-MdmX conf inactive
CCN(CCCNC(=O)c1cc2c(-c3cccc(OC)c3)nn(C)c2s1)Cc1ccccc1	Mdm2-MdmX inh 55 | Mdm2-MdmX conf inactive
COc1ccc(C(C(=O)NC2CCCCC2)N(C(=O)c2ccccn2)c2cccnc2)cc1 (stereo not given)	none
NC(=O)c1sc2nc3c(c(-c4ccco4)c2c1N)CCCC3	Mdm2-MdmX inh 61 | Mdm2-MdmX conf 67 | Full FLuc ctr 37
N/C(=N\c1nc(CSc2nc3ccccc3s2)cc(=O)[nH]1)Nc1ccc(F)cc1	Mdm2-MdmX inh 57 | Mdm2-MdmX conf 46 | Full FLuc ctr 52
O=C(NCc1ccccn1)c1cccc(S(=O)(=O)N2CCCCC2)c1	none (no result: CSC inhib, aSyn 5UTR inh)
C[C@H](NC(=O)C1CCN(C(=O)[C@H](Cc2ccccc2)NC(=O)OC(C)(C)C)CC1)C(=O)O	none
NC1=NC[C@@H](CC2CCCCC2)N1CCc1cc(C(F)(F)F)cc(C(F)(F)F)c1	CSC inhib 139, Beta cell apopt 109, Mdm2-MdmX inh 99 (no result: aSyn 5UTR inh) | Mdm2-MdmX conf 100 | Full FLuc ctr 51
CCCn1nc([N+](=O)[O-])c(C(C#N)c2nc3ccccc3s2)c(Cl)c1=O (stereo not given)	CSC inhib 98, Mdm2-MdmX inh 80 | Mdm2-MdmX conf 74 | Full FLuc ctr 57
COc1cccc(-c2sc3ccc(OC)cc3c2-c2cc(F)cc(OC)c2)c1	none (no result: aSyn 5UTR inh)
Cc1cccc(O)c1C	none (no result: CSC inhib, A1 inh, aSyn 5UTR inh, Beta cell apopt)
CC1CCCC(C)N1C(=O)c1cccc2c1-c1ccccc1/C2=N/O (stereo not given)	none (no result: aSyn 5UTR inh)
Cc1ccc(C23CC4CC(CC(NC(=O)NCCN(C)C)(C4)C2)C3)cc1	none
O=C(c1ccc(OC2CCN(C/C=C/c3ccc(F)cc3)CC2)cc1)N1CCCC1	none
CCc1ccc(OCC(=O)NNCC(=O)Nc2ccc(OC)cc2)cc1	none (no result: CSC inhib, A1 inh, aSyn 5UTR inh, Beta cell apopt)
N=c1oc2ccc3ccccc3c2cc1C(N)=S	Mdm2-MdmX inh 86.8 | Mdm2-MdmX conf 45.8 | Full FLuc ctr 66.3
C/C(=N\NC(=O)c1nnn(-c2nonc2N)c1CN1CCc2ccccc21)c1ccccc1O	CSC inhib 91, aSyn 5UTR inh 75, Beta cell apopt 92, Mdm2-MdmX inh 69 | Mdm2-MdmX conf 67 | Full FLuc ctr inactive
Cc1cc(=O)[nH]c(SCC(=O)Nc2cccc3ccccc23)c1C#N	none (no result: CSC inhib)
CC1(C(=O)Nc2ccc3c(c2)OCO3)CC1(Cl)Cl (stereo not given)	none
COc1ccc(CNC(=O)CNC(=O)c2ccc(C(C)(C)C)cc2)cc1OC	none
